From PubChem
Many of the other results were omitted from the sample, so hits are more common in it than they were.
p53ts 32C kill = kills p53ts cells at the permissive temperature. AID 924. Potency, µM (doses to about 46.1 µM), inactives show top-dose activity change, negative = cytotoxicity, actives largely listed as cytotoxic. 0.93% of 130,000 active. H1299-p53A138V at 32C, ATP luminescence viability, 24 h;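 note: potency is the fitted concentration of half-maximal effect; 0% = DMSO and -100% = full killing by reference compound; nearly all actives have a fitted effect of over 55% in size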
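Cells: H1299 p53ts (A138V), 600/well, pre-incubated 16–30 h at 37C. Cpd up to 46 uM, 24 h, 32C. Readout: ATPlite luminescence, 20 min RT. Normalization: DMSO vs tamoxifen 100 uM. AC50 by Hill equation.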
IkB sig inh = IkB pathway inhibition in ABC-DLBCL cells; 0.04% of 110,000 active; ABC-DLBCL IkBa-CBG/CBR dual luciferase ratio, 4 h; response scale: scaled: untreated 0%, proteasome inhibitor 100%; AID 445; Potency, µM (titrated, usually from 57.1 µM), inactives show at the highest dose IkBa stabilization activation; active = well fitted curve in the direction sought with a large enough effect in the signal ratio, not every such curve was filed as active; inconclusive = small, poorly fitted or top-dose-only effect, or a change in a side signal; the % refers to the signal ratio;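 note: potency is the fitted concentration of half-maximal effect; the direction sought is a rising ratio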
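Luminescence ratio of IκBα-fused green versus native red beetle luciferase in OCI-Ly3 cells, 4 h post-doxycycline with compound; red signal alone, scaled from basal (0%) to zero light (-100%), flagged nonspecific or cytotoxic effects.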
IMPase inh = membrane-permeable compound that blocks inositol monophosphatase. P97697. CHO-M1 cells, IP1 accumulation, HTRF TR-FRET ratio. inhibition (IP1 accumulation), % at 46.1 µM. 120,000 tested, under 10 active; active = well fitted curve in the direction sought with a large enough effect in the signal ratio, not every such curve was filed as active; inconclusive = small, poorly fitted or top-dose-only effect, or a change in a side signal; inactive = no such curve, though single readings can be large or run the other way; the % refers to the signal ratio;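 note: cells stimulated with carbachol in lithium chloride buffer; plate controls were DMSO basal wells for no effect and reference inhibitor wells for full effect; higher means more IMPase inhibition seen as more IP1 and lower FRET ratio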
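In this qHTS, compounds (final up to 46 uM) act on CHO-M1 cells that are then activated through the M1 receptor with carbachol, in pH 7.4 buffer containing 50 mM LiCl, for 30 min. IP1 accumulation is quantified by the IP-One immunoassay.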
p53ts 39C tox = kills p53ts cells at the nonpermissive temperature; 1.5% of 130,000 active; AID 902; H1299-p53A138V viability at 39C, ATP luminescence, 24 h; Potency, µM (doses to about 46.1 µM), without a hit: at the top dose activity change, negative = cell killing, hits mostly cytotoxic; note: potency is the fitted concentration of half-maximal effect; % is set by controls: 0 for no effect and ±100 for the full control effect; nearly all actives have a fitted effect of over 55% in size
Imprint erasure = induces erasure of genomic imprints in mouse ES cells | mouse ES Peg3-LacZ reporter, beta-gal luminescence, 40 h | Potency, µM (highest dose often 60.7 µM), for the others: top-dose activity change, positive = activation, usual class: activators | 0.02% of 110,000 active | AID 1948; note: potency is the fitted concentration of half-maximal effect
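Imprint erasure is scored as LacZ activity from the silenced maternal Peg3 allele in feeder-free female ES cells cultured 40 h with LIF. Luminescence is normalized to in-plate negative controls and fitted to the Hill equation.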
Luciferase inh = firefly luciferase inhibition; P08659; purified firefly luciferase, luminescence, 8 min; Potency, µM (series often up to 57.1 µM), for the others: top-dose activity change, negative = inhibition, most hits filed as inhibitors; 2.2% of 72,000 active; AID 411; note: potency is the fitted concentration of half-maximal effect; % is set by controls: 0 for no effect and ±100 for the full control effect; nearly all actives have a fitted effect of over 40% in size
Target sequence (P08659 whole entry, looked up): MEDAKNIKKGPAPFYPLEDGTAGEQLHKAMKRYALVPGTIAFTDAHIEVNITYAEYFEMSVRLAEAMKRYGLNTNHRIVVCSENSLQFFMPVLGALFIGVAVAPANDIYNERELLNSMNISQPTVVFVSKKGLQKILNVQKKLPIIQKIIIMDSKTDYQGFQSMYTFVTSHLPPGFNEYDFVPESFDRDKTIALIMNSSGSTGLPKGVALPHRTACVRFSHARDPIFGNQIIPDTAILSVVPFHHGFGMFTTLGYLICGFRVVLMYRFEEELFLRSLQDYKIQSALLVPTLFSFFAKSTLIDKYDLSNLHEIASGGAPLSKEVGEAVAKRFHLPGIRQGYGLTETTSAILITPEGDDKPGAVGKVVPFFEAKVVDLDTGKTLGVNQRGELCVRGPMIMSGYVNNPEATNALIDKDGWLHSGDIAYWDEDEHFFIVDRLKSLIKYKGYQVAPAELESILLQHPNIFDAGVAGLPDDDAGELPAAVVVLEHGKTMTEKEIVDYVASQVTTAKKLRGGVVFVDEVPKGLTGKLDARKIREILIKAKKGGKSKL
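Substrate buffer containing 10 uM ATP (pH 7.2 imidazole, Mg2+, KCl, detergent, BSA) is dispensed, compound pinned in, then luciferase/luciferin detector mix added. After 8 min at ambient temperature, light output is measured.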
Starred values were filed as active, the others as inactive; ? = inconclusive; nt = no result shown; [ ] = remark or other dose. Unless noted, calls come from the whole dose curve; as a rule, active = well fitted curve in the direction sought with a large enough effect; inconclusive = small, poorly fitted or top-dose-only effect, or another doubt; inactive = no such curve, though single readings can be large; an effect the other way counts as inactive or inconclusive.

SMILES	p53ts 32C kill	IkB sig inh	IMPase inh	p53ts 39C tox	Imprint erasure	Luciferase inh
Cc1ccccc1CS(=O)(=O)CCC(=O)NCCCN1CCN(c2ccccc2F)CC1	-5%	0%	-1	-13%	-27%	2%
NC(=O)c1ccccc1N/C=C/C(=O)c1cccs1	11µM*	nt	3	?	nt	nt
CCOC(=O)CSc1nc(-c2ccncc2)ccc1C#N	nt	nt	?	nt	nt	7.9µM*
O=C(N/N=C/c1ccc2ccccc2c1)c1ccc(COc2ccc3c(c2)CCC3)o1	nt	nt	5	nt	nt	nt
Oc1c(Br)cc(Br)c2cccnc12	?	nt	nt	7.9µM*	-30%	nt
Cc1cccc(NC(=O)CSc2nc3ccc(NC(=O)COc4ccccc4F)cc3s2)c1	?	-2%	nt	10µM*	-14%[10.9 µM]	nt
O=C(NC1=NCCS1)c1sc2ccccc2c1Cl	nt	nt	-11	nt	nt	nt
COc1ccc2nc(NCCO)[nH]c2c1	-1%	1%	13	-4%	-41%	-1%
CCCCN(C)CCCNC(=O)c1ccc2nc(N3CCCCC3)sc2c1	-7%	-2%	nt	-4%	-11%[10.9 µM]	nt
Cc1cc(C)c2c(=O)n(CC(=O)NCCCN3CCOCC3)sc2n1	2%	26%	-1	-1%	-82%	13µM*
O=C(Nc1nc2ccccc2[nH]1)c1ccccc1F	1.3µM*	?	-12	1.6µM*	-95%	1µM*
COC(=O)Cc1c(C)nc2nc(-c3ccc(C)cc3)[nH]n2c1=O	10µM*	?	-2	?	-19%[10.9 µM]	nt
COc1cc(NC(=O)CC(C)C)ccc1NC(=O)c1ccco1	?	1%	nt	-29%	-1%	16µM*
Cc1nc2cc3nc(C)sc3cc2s1	?	-1%	-2	?	-31%	16µM*
CCOC(=O)c1c(S(=O)(=O)N2CCC(C(=O)NCc3cccc(OC)c3)CC2)c(C)n(C)c1C	4%	1%	nt	7%	15%[10.9 µM]	nt
Cc1ccc2nc(Cl)c3cc(C(=O)NCCCN(C)Cc4ccccc4)sc3c2c1	?	?	nt	13µM*	-9%[10.9 µM]	nt
C/C(=C\CNc1ncnc2c1ncn2[C@@H]1O[C@@H](CO)[C@@H](O)[C@H]1O)CO	nt	0%[11.4 µM]	nt	nt	nt	1%[11.4 µM]
COc1ccc(-c2nc(S(=O)(=O)c3ccc(Cl)cc3)c(N3CCCCCC3)o2)cc1	-4%	?	8	6%	-11%[10.9 µM]	nt
O=C(Nc1ccc2c(c1)OCO2)c1ccc[n+]([O-])c1	nt	nt	-1	nt	nt	nt
Cc1ccc2oc(-c3ccco3)nc2c1	-10%	-2%	-4	-5%	-1%	25µM*
COc1cc(NS(=O)(=O)c2cc(Br)cc3c2N(C(=O)C2CC2)CC3)cc(OC)c1	10µM*	1%	nt	13µM*	-24%[10.9 µM]	nt
COc1ccc(-c2cc(C(F)(F)F)nc(N3CCCCCC3)n2)cc1	-13%	0%	-2	0%	-5%	3%
COc1ccccc1C(=O)Nc1ccc(OCc2cc(=O)n3cccc(C)c3n2)cc1	9%	-1%	nt	6%	4%[10.9 µM]	nt
COCCCN1C(=O)c2[nH]nc(-c3ccccc3O)c2C1c1ccc(OCc2ccccc2)cc1 (stereo unspecified)	25%	?	nt	13µM*	-8%[10.9 µM]	nt
COc1ccc(OCC(=O)N2CCN(c3cccc(Cl)c3)CC2)cc1	nt	nt	-6	nt	nt	nt
SMILES	p53ts 32C kill	IkB sig inh	IMPase inh	p53ts 39C tox	Imprint erasure	Luciferase inh
c1ccc(C2Nc3ccccc3-c3nc4ccccc4n32)nc1 (stereo unspecified)	nt	nt	-1	nt	nt	4µM*
CN(C)CCCCNC(=O)c1ccc(-n2c(=O)c(=O)[nH]c3ccccc32)cc1	-10%	nt	nt	-7%	nt	nt
Cc1ccc(N=Cc2nc(-c3ccco3)oc2O)cc1	-1%	5%	8	-17%	-22%	16µM*
CCCCCCc1c(O)c2ccccc2[nH]c1=O	-8%	7%	-1[1.84 µM]	-2%	nt	-3%
CC(=O)c1ccc(S(=O)(=O)Nc2cccc(-c3ccc(N4CCCC4)nn3)c2)cc1	-11%	?	nt	?	-6%[10.9 µM]	nt
Cc1ccc(C(=O)Nc2ccncc2)o1	0%	1%	1	9%	-22%	-2%
O=C(NC1CCCCCC1)c1ccc(CS(=O)c2cccc(Cl)c2)o1 (stereo unspecified)	5%	0%	nt	-7%	-14%[10.9 µM]	nt
COC(=O)C1=NOC2(C=C(Br)C(OC)=C(Br)C2=O)C1 (stereo unspecified)	-10%[9.22 µM]	nt	nt	-19%[9.22 µM]	nt	nt
FC(F)(F)c1cccc(Nc2nc3nonc3nc2Nc2ccc(Cl)cc2)c1	?	?	2	16µM*	-26%[10.9 µM]	nt
COc1ccccc1CNc1nc(-c2ccc(N(C)C)cc2)nc2ccccc12	?	8%[11.4 µM]	nt	20µM*	-35%	0%[2.29 µM]
O=C(Nc1ccc(F)cc1)c1ncn(-c2ccccc2)n1	?	?	-2	16µM*	-32%[10.9 µM]	nt
CCN(CC)CCCCC1CCN(CC(=O)N2c3ccccc3C(=O)Nc3cccnc32)CC1	-5%	nt	nt	0%	-9%	nt
Cc1cc(NCCCn2ccnc2)n2ncc(-c3ccccc3)c2n1	3.2µM*	4%	8	4µM*	-50%	1.6µM*
Cc1ccc(-c2nc3nc4ccccc4nc3n2Cc2ccco2)cc1	13µM*	?	9	13µM*	4%	10µM*
CC(=O)[C@H]1CC[C@@H]2[C@]1(C)CC=C1[C@@]23C=C[C@]2(C[C@H](O)CC[C@@]12C)[C@H](C(=O)O)[C@@H]3C(=O)O	nt	nt	nt	nt	1%[10.9 µM]	nt
CCNC(=O)c1ccc2c(c1)nc1n2CCCCC1	?	0%	nt	?	-16%[10.9 µM]	nt
Cc1nc2c(C(=O)NCCc3ccc(Cl)cc3)cnn2c(C)c1Cc1ccc(F)cc1	30%	?	nt	?	-17%[10.9 µM]	nt
CCCOc1ccc(C(=O)CCC(=O)OCC(=O)N2CC(=O)Nc3ccccc32)cc1	nt	nt	-4	nt	nt	nt
CCc1nc2sc3c(c2c(=O)n1N)CCC3	16%	-2%	-9	2%	-8%	3%
Cn1c(=O)c2c(nc(CN3CCN(c4ccccc4)CC3)n2Cc2ccccc2Cl)n(C)c1=O	5%	2%	1	3%	-4%	3%
CCCCCOc1ccccc1CN1C(=O)C(=O)c2cc(C)ccc21	1%	0%	nt	13µM*	17%[10.9 µM]	nt
CCN(CC)c1ccc(C=Nc2ccc(N(C)C)cc2)c(O)c1	nt	nt	63	nt	nt	nt
Cn1c(-c2ccc(F)cc2)cnc1SCC(=O)N1CCCCC1	-15%	-1%	5	-18%	-30%	16µM*
